Compound activity (PubChem BioAssay)
A selection: hits, their analogues and other compounds. The true share with any hit is near 11%.
Pf growth 48h: inhibits P. falciparum growth in the first generation, 48 h; P. falciparum luciferase growth in erythrocytes, 48 h; Potency, µM (titrated, usually from 28.7 µM), inactives show top-dose activity change, negative = inhibition, most hits filed as inhibitors; 310,000 tested, 5.9% active; note: % is set by controls: 0 for no effect and ±100 for the full control effect
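A one-generation exposure of luciferase-tagged malaria parasites in RPMI 1640/Albumax erythrocyte culture, 37 C and 5% CO2. Inhibition is inferred from decreased luminescence after adding detection reagent.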
Pf growth 96h: inhibits malaria parasite growth, 96 h; AID 504834; Potency, µM (top dose mostly 28.7 µM), without a hit: at the top dose activity change, negative = inhibition, hits mostly inhibitors; P. falciparum luciferase reporter growth, 96 h; 320,000 tested, 6.9% active; note: % is set by controls: 0 for no effect and ±100 for the full control effect
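Cell-based qHTS: luciferase-tagged P. falciparum in erythrocytes (2% hematocrit, 0.05% parasitemia final) incubated with compounds for 96 hours, 37 C, 5% CO2; luciferase detection reagent then added and luminescence measured.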
NS1 function inh: inhibitors of influenza NS1 protein function. Potency, µM (highest dose often 46.1 µM), for the others: top-dose activity, positive = more growth. 270,000 tested, 0.4% active. AID 2326; calls by dose curve; note: actives are rising curves; nearly all actives have a fitted effect of over 50% in size
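OD600 was taken as the measure of yeast growth restored by compound in an NS1-expressing S. cerevisiae strain. Cells had been washed out of glucose medium and diluted 1:100 into galactose -URA medium, pH 6.0.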
AMA1 RON2 block: disrupts binding of P. falciparum AMA1 to RON2 | AlphaScreen AMA1-biotinylated RON2 peptide binding | Potency, µM (series often up to 58.2 µM), inactives show at the top dose activity change, negative = inhibition, most hits filed as inhibitors | 360,000 tested, 0.2% active | AID 720542;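 note: 0% = vehicle wells and -100% = peptide control; nearly all actives have a fitted effect of over 45% in size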
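AMA1 (3D7) with his tag at 25 nM final met compounds first, then biotinylated RON2 peptide at 25 nM; detection used donor plus acceptor beads, 10 µg/mL apiece, read by AlphaScreen after 30 min at room temperature.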
Sm TGR inh: inhibitors of Schistosoma mansoni thioredoxin glutathione reductase; purified TGR, DTNB reduction, TNB absorbance 405 nm; Potency, µM (top dose mostly 114 µM), inactives show top-dose activity change, negative = inhibition, actives largely listed as inhibitors; 360,000 tested, 3% active; Q962Y6; note: % is set by controls: 0 for no effect and ±100 for the full control effect; nearly all actives have a fitted effect of over 60% in size
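Kinetic colorimetric format: TGR-catalysed, NADPH-driven DTNB reduction monitored via TNB absorbance. Enzyme dispensed at 20 nM; compound exposure 15 min at room temperature before reaction start.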
Active calls of the source: *; ? = inconclusive; nt = no result given. Unless noted, calls come from the whole dose curve; as a rule, active = well fitted curve in the direction sought with a large enough effect; inconclusive = small, poorly fitted or top-dose-only effect, or another doubt; inactive = no such curve, though single readings can be large; an effect the other way counts as inactive or inconclusive. Potency is the fitted concentration of half-maximal effect.

SMILES | Pf growth 48h | Pf growth 96h | NS1 function inh | AMA1 RON2 block | Sm TGR inh
CCC(CC)C(=O)Nc1nnc(S(=O)(=O)Nc2ccc(OC)cc2)s1 | nt | -13.6% | 5.1% | 5.2% | -18.9%
OCCC1CN(Cc2ccccc2-c2ccco2)CCN1C1CCCC1 (centres undefined) | 9.28µM* | ? | 9.8% | -5.5% | -0.2%
CC(=O)NC(N(C#N)c1nc(Cl)nc(N(C)C)n1)C(Cl)(Cl)Cl (centres undefined) | 13.0% | 46.1% | 1.1% | -0.9% | 39.8µM*
CCCN(CC(=O)Nc1ccccc1C)C(=O)C1CCN(S(=O)(=O)c2ccc(C)c(C)c2)CC1 | nt | nt | nt | -14.1% | nt
O=C(CSc1ccc(-c2cccnc2)nn1)Nc1ccccc1F | -6.7% | -22.6% | 1.7% | -8.5% | -25.5%
C=CCN(c1ccccc1OC)S(=O)(=O)c1cccc(C(=O)NCc2cccs2)c1 | 11.7µM* | 11.7µM* | nt | -0.8% | -12.1%
COc1ccc(-c2cn(Cc3ccc(C(N)=O)cc3)c(-c3ccncc3)n2)cc1 | 33.3% | 92.3% | nt | -7.8% | -4.0%
CC(C)(C)c1ccc(C(=O)N/C(=C\c2cccs2)C(=O)N2CCOCC2)cc1 | -1.1% | -1.7% | 9.1% | 0.5% | -8.5%
O=C(NC1CCCC1)c1c(O)nc2sccn2c1=O | -27.7% | ? | nt | -3.2% | 5.4%
CC1Cc2ccccc2N1C(=O)CSc1nc2ccccc2s1 (centres undefined) | -25.6% | ? | -1.3% | -0.1% | 4.3%
O=c1c(Cc2ccc(F)cc2)c(O)ccn1C1CC1 | 5.22µM* | -13.3% | -0.9% | 0.2% | -0.8%
COc1ccc(CN2CCNC(=O)C2CC(=O)NCc2ccc(C)s2)c(OC)c1 (centres undefined) | 18.6% | ? | 0.0% | 11.6% | 31.6µM*
O=C(NCCc1ccccc1)C(c1ccncc1)N(C(=O)c1csnn1)C1CC1 (centres undefined) | -17.0% | 11.7µM* | 15.4% | 2.4% | -20.3%
CC(C)Cn1c(N)c(C(=O)COC(=O)c2cc(-c3ccccc3)nc3ccccc23)c(=O)n(C)c1=O | ? | 11.7µM* | 8.2% | 5.4% | -0.4%
CC(C)(C)OC(=O)NC1CNNC1=O (centres undefined) | 28.4% | 34.6% | nt | -14.2% | -4.9%
COc1ccc(C(=O)N2CCOCC2)cc1Br | 8.0% | nt | 5.3% | 1.0% | 5.0%
Cn1c(C(=O)N2CCN(c3ccc(Cl)cc3)CC2)cc2c(=O)[nH]c3ccccc3c21 | ? | -16.9% | -33.3% | 6.7% | 4.6%
COc1ccccc1N1CCN(C(=O)C2CCN(S(=O)(=O)c3ccc4c(c3)CC(C)N4C(=O)C3CC3)CC2)CC1 (centres undefined) | ? | -0.2% | -7.7% | -10.9% | -8.6%
O=C(N=c1nc2ccccn2s1)c1ccccc1 | 256.3% | 7.3% | 11.2µM* | 0.5% | -8.5%
Cc1ccc(S(=O)(=O)Cc2ccc(C(=O)N3CCN(c4ccccn4)CC3)o2)cc1 | nt | ? | -18.7% | -3.9% | ?
Cc1cc(-c2ccccc2)c2c(n1)sc1c(O)cc(=O)[nH]c12 | 7.2% | 22.8% | 12.3% | -0.6% | -3.0%
Cc1cc(C)n(-c2ccc(C(=O)O)cc2)n1 | 22.3% | 1.85µM* | -3.2% | -10.2% | 1.3%
O=C1c2ccccc2C(Nc2cccnc2)N1Cc1ccccc1 (centres undefined) | nt | 10.4µM* | 3.9% | ? | -11.0%
Cc1cccc(C)c1NC(=O)C1(C)CN(S(C)(=O)=O)CC(=O)N1CCOc1ccccc1 (centres undefined) | nt | nt | nt | 2.5% | nt
COC(=O)C1=C(c2ccc(OC(F)(F)F)cc2)C[C@@H]2CC[C@H]1N2C(=O)NCCc1ccccc1 | 3.7µM* | ? | nt | 17.3% | 15.4%
SMILES | Pf growth 48h | Pf growth 96h | NS1 function inh | AMA1 RON2 block | Sm TGR inh
Cc1cccc(-c2noc(CN(C(=O)c3c(-c4ccccc4Cl)noc3C)C(C)C)n2)c1 | nt | ? | -45.1% | -0.7% | 2.7%
COc1ccccc1N1CCN(C(=O)c2ccc(-c3ccc(Cl)cc3)o2)CC1 | ? | 11.7µM* | nt | -28.9% | -18.7%
CCCS(=O)(=O)NC(=O)C1(C)CCN(C(=O)c2ccco2)C1 (centres undefined) | nt | nt | nt | -4.9% | nt
COCc1ccc(O)c2ncccc12 | nt | ? | -140.9% | 25.1µM* | -33.5%
CCOc1ccc(N2C(=O)CC(NC3CCN(C(=O)c4cccs4)CC3)C2=O)cc1 (centres undefined) | ? | 8.7% | -21.2% | -4.1% | -0.6%
CCc1nn(CC(=O)NCCN(CC(C)C)CC(C)C)c(=O)c2cc3sc(C)cc3n12 | nt | nt | nt | nt | 3.9%
